# The campaign covered roughly 1,400 compounds. About 450 (32%) were called active. These entries were drawn from the full list. A number with no mark means an inactive call. No stated cut-off is given here; in the data, active means inhibition above about 16%; inactive means the rest.
# Target: Lon protease (Escherichia coli (strain K12)) (UniProt P0A9M0)
# Assay: inhibition of eLon from E. coli – biochemical, fluorescence polarization, confirmation (AID 602230);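 further: 0% = enzyme with probe and DMSO and 100% = no enzyme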
# Conditions: purified E. coli Lon, at 7.94 µM, stronger effect = higher value
# Chain of Lon protease (Escherichia coli (strain K12)) (P0A9M0 whole entry, looked up): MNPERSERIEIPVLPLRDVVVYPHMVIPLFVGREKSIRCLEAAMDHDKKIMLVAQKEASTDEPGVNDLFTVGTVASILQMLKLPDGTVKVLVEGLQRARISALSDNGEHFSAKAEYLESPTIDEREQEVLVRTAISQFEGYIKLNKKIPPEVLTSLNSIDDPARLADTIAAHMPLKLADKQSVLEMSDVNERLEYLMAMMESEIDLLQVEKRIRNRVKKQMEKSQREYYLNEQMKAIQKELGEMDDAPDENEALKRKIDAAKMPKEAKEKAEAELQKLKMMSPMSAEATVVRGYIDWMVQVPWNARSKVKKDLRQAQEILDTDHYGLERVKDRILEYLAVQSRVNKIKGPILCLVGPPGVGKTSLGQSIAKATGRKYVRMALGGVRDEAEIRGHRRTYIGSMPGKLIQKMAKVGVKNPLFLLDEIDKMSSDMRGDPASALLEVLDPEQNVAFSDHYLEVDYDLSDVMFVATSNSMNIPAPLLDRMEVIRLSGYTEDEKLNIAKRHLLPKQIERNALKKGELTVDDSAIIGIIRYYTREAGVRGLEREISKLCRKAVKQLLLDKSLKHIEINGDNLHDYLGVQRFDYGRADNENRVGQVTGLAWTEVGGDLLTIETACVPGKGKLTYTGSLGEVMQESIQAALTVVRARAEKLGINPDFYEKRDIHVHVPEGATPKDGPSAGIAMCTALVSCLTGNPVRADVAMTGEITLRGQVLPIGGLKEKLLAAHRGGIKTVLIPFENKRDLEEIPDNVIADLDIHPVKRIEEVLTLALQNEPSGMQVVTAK
row,SMILES,inhibition
1,CCOC(=O)N1CCC(NC(=O)Cc2cn(C)c3ccccc23)CC1,-16.7%
2,COc1ccc(C(=O)NCc2nnc(SCCOc3ccccc3)n2C)cc1,-3.94%
3,COc1ccc(Nc2ccc([N+](=O)[O-])cn2)cn1,-45.8%
4,Cc1ccc2nc3c(cc(C(=O)NCCc4ccccc4)c(=N)n3CC3CCCO3)c(=O)n2c1 (stereo unspecified),3.71%
5,CCN(CC)CCCNC(=O)c1cn(C)c2ccc(S(=O)(=O)N(C)C3CCCCC3)cc2c1=O,-0.99%
6,COc1ccc(C2c3ccc(O)cc3Oc3ncn(CCCO)c(=N)c32)cc1OC (stereo unspecified),-7.63%
7,COc1cccc2sc(N(CCCN(C)C)C(=O)CCS(=O)(=O)c3ccccc3)nc12,7.07%
8,CN1c2ccc(C=O)c3c(C=O)ccc(c23)N(C)C1(C)C,68.6% (active)
9,Oc1ccc(N=Cc2sc3ccccc3c2Cl)cc1,-21.5%
10,Cc1ccc2c(c1)nnc1nnc(SCC(=O)O)n12,33.8% (active)
11,COc1ccc(Nc2nc(-c3cccnc3)nc3ccccc23)cn1,39.8% (active)
12,Cc1ccccc1Nc1nc(N)nc(CN2CCN(c3ccccn3)CC2)n1,3.69%
13,O=C1c2ccccc2C(=O)c2c1cccc2N1CCN(CCO)CC1,27.1% (active)
14,Nc1ccc2nc3c(=O)[nH]c(=S)[nH]c3nc2c1,198% (active)
15,COCCOC(=O)c1sc(=S)n(CCOC)c1N,27.9% (active)
16,O=C(COC(=O)Cn1cnc2ccccc21)Nc1cccc2c1C(=O)c1ccccc1C2=O,79.2% (active)
17,CCCCOCCCNC(=O)C[C@@H]1C[C@@]2(C(=O)OC)CCCCC=C2N(CCC2=CCCCC2)C1=O,9.11%
18,Nc1ccccc1/C=N\N=C/c1ccccc1N,8.46%
19,Cc1ccc(NC(=O)Cc2nnc(SCC(=O)Nc3nncs3)n2C)cc1,-64.9%
20,O=C(CN1CCCSc2ccccc21)N1CCN(S(=O)(=O)c2cccc(F)c2)CC1,40.1% (active)
21,COc1cc([C@H](Cc2ccccc2)NC(C)=O)oc(=O)c1,28.5% (active)
22,COc1ccc(C(=O)NC(C)CCc2ccccc2)c(OC)c1 (stereo unspecified),-4.57%
23,CNS(=O)(=O)c1ccc2c(c1)[nH]c(=S)n2C,4.74%
24,Cc1cccc(C)c1N1CCN(S(=O)(=O)N2CCOCC2)CC1,-4.84%
25,O=C(COC(=O)c1ccccc1C(=O)N1CCN(c2ccccc2)CC1)NCc1ccccc1,5.02%
26,COc1ccccc1-c1cc2nc(NCc3cccc(Cl)c3)ccn2n1,2.95%
